Cav32 inh = Cav3.2 calcium influx blockers – cell-based, Fluo-4 calcium fluorescence, FDSS, MLSMR library, primary screen; Voltage-dependent T-type calcium channel subunit alpha-1H (Homo sapiens), O95180; Cav3.2-expressing cells; stronger effect = lower value; B-score at 10 µM; 100,000 compounds, 4% hits; AID 449739, 2010;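 active = single-dose well whose peak fluorescence ratio is a statistical outlier from its plate by either plate-standardised score or position-corrected B-score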
CYP2C9 activ = human CYP2C9 activators, primary screen, biochemical, luminescence. recombinant CYP2C9, luciferin-H conversion; stronger effect = higher value; factor 1 = untreated enzyme, 0 = blocked. activation factor at 5 µM. Cytochrome P450 2C9 (Homo sapiens), P11712. 96,000 compounds, 1.4% hits;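 active = activation factor of 2 or more for CYP2C9 at a 5 µM dose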
Target sequence (P11712 whole entry, looked up): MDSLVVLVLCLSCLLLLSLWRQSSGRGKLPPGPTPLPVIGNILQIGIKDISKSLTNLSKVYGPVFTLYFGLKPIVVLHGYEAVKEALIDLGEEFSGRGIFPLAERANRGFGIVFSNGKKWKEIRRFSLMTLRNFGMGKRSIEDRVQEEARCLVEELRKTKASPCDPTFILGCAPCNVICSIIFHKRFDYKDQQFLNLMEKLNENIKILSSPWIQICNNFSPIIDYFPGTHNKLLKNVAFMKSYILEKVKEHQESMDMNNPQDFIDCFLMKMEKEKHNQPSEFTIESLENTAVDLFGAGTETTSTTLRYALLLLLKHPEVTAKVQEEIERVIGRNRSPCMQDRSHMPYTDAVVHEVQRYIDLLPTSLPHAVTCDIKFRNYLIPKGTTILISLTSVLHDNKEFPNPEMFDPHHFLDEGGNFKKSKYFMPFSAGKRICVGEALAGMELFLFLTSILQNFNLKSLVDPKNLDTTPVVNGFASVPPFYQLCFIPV
CYP2C19 activ = human CYP2C19 activators, primary screen, biochemical, luminescence. 96,000 tested, under 10 active. Cytochrome P450 2C19 (Homo sapiens), P33261. recombinant CYP2C19, luciferin-H EGE luminescence; stronger effect = higher value; 0 = fully inhibited enzyme, 1 = untreated enzyme. activation factor at 5 µM;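 active = activation factor of at least 2 at 5 µM in the primary screen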
CYP2C9 inhib = blockers of cytochrome P450 2C9 activity – biochemical, luminescence, ADME assay, primary screen; P11712; 96,000 compounds, 20% hits; AID 777, 2007; CYP2C9 Supersomes, luciferin-H conversion; inhibition, % at 5 µM;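 active = blocking of liver enzyme CYP2C9 beyond about 50% at 5 µM, limit read from the data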
CYP2C19 inh = blockers of cytochrome P450 2C19 activity – biochemical, luminescence, ADME assay, primary screen; inhibition, % at 5 µM; CYP2C19 Supersomes, luciferin-H EGE luminescence, 30 min; P33261; 96,000 compounds, 21% hits; AID 778, 2007;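 active = CYP2C19 inhibition above a set limit at 5 µM in the primary screen, cut at about 50% in these data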
Large screens that a line does not name were inactive. An excerpt weighted towards active compounds, which were near 27% of everything screened.

CC(=O)Nc1ccc(-c2csc(NC(=O)c3ccc(C)o3)n2)cc1	CYP2C19 inh 52.3
CCOC(=O)c1c(NC(=O)c2ccc(Br)o2)sc(C)c1CC	none
Cc1ccc(-n2nc3c(c2NC(=O)c2ccccc2Br)CS(=O)C3)cc1 (centres undefined)	none
COc1ccc(-c2ccnc(-c3ccc(OCCCF)cc3)n2)cc1	CYP2C9 inhib 51.2
c1ccc(-c2cc(N3CCOCC3)nc3ccccc23)cc1	none
Cc1ccc2nc(N/N=C\c3ccc([N+](=O)[O-])o3)nc(-c3ccccc3)c2c1	CYP2C9 inhib 86.8, CYP2C19 inh 72.9 (no result: Cav32 inh)
CCc1ccc(NC(=O)c2ccccc2NC(=O)C2CCCO2)cc1 (centres undefined)	CYP2C9 inhib 59
C=CCc1cccc(C2Nc3ccccc3C(=O)N2O)c1O (centres undefined)	Cav32 inh -9.8
COc1cccc(NC(=O)CC2C(=O)NC3CCCCC3N2C(=O)c2ccc(F)cc2)c1 (centres undefined)	none
CCOC(=O)/C(=N\Nc1cccc(C(F)(F)F)c1)N(CCOC)CCOC	CYP2C9 inhib 89, CYP2C19 inh 99
O=C(Cc1ccccc1)NCC(=O)OCC(=O)c1ccc(OC(=O)c2ccccc2)cc1	none
O=C(NCc1ccc2c(c1)OCO2)C(c1ccco1)N(C(=O)c1csnn1)c1ccccc1 (centres undefined)	CYP2C19 inh 75
CCCc1c(C)c2c(C)[nH]nc2oc1=O	CYP2C19 inh 62
C#CCOC(=O)CCCNc1ccc([N+](=O)[O-])cc1[N+](=O)[O-]	CYP2C9 inhib 57.7, CYP2C19 inh 62.1
CCC(C)NC(=O)CSc1nc2n[nH]c(C)c2c(=N)n1-c1ccc(OC)cc1 (centres undefined)	none
C=CCOc1ccc(CNc2nccs2)cc1OC	none (no result: CYP2C9 activ, CYP2C19 activ, CYP2C9 inhib, CYP2C19 inh)
Cc1ccc(C2C(C#N)=C(N)SC(N)=C2C#N)cc1	none (no result: Cav32 inh)
CCCSC1=C(C#N)C(c2ccccc2OCC)CC(=O)N1 (centres undefined)	none
COc1ccc(OC)c(S(=O)(=O)n2nnc3ccccc32)c1	CYP2C19 inh 59.4
Cc1ccc(NC(=O)c2ccc(OC(=O)c3ccco3)cc2)cc1	none
Cc1ccccc1-c1nc(CN2CCC(C(=O)NCc3cccnc3)CC2)c(C)o1	none
Cc1cc(NC(c2cccnc2)c2c(C)[nH]c3ccccc23)no1 (centres undefined)	CYP2C19 inh 62
CC(C)C(=O)N(Cc1ccc2c(c1)OCO2)Cc1ccccn1	CYP2C19 inh 76
CCOC(=O)N1CCC(NC(=O)CC(NS(=O)(=O)c2ccc(C)cc2)c2ccco2)CC1 (centres undefined)	CYP2C9 inhib 59.1
C=CCSC1=C(C#N)C(c2ccccc2OCC)CC(=O)N1 (centres undefined)	CYP2C9 inhib 71.4, CYP2C19 inh 92.9
COc1ccc(-n2ncc(N(C)n3cccc3)c(Cl)c2=O)cc1	none (no result: Cav32 inh)
O=C(OCc1cc(=O)n2c(n1)sc1ccccc12)c1ccc2c(=O)n3c(nc2c1)CCC3	CYP2C9 inhib 76
C[C@@H](C(=O)N1CCNCC1)n1cc(CCCN=C(N)N)nn1	none (no result: CYP2C9 activ, CYP2C19 activ, CYP2C9 inhib, CYP2C19 inh)
CN1CCN(CCN2CCn3c2nc2ccccc23)CC1	none
CCc1[nH]c(=O)c(C#N)c2c1CSC(C)(C)C2	none (no result: CYP2C9 activ, CYP2C19 activ, CYP2C9 inhib, CYP2C19 inh)
CC#CCN1c2ccccc2[C@]23C[C@@H](C(=O)OC)N(C(=O)c4ccco4)C2=NC(C(=O)OC)=C(C(=O)OC)[C@H]13	none (no result: CYP2C9 activ, CYP2C19 activ, CYP2C9 inhib, CYP2C19 inh)
COC(=O)C(C)Sc1nc2c(c(-c3ccc(OC)cc3)c1C#N)-c1ccccc1C2=O (centres undefined)	none (no result: CYP2C9 activ, CYP2C19 activ, CYP2C9 inhib, CYP2C19 inh)
CC1=C(C#N)C2C(/C1=N/O)C2(C)C (centres undefined)	none
CO/N=C(/CS(=O)Cc1ccc(Cl)cc1)c1ccc(Cl)cc1 (centres undefined)	CYP2C9 inhib 56, CYP2C19 inh 96
COc1ccc(NC(=O)OC(C)C)cc1	none
O=C(CCC(=O)N(c1cccc(F)c1)C(C(=O)NC1CCCC1)c1ccncc1)Nc1cccnc1 (centres undefined)	none (no result: CYP2C9 activ, CYP2C19 activ, CYP2C9 inhib, CYP2C19 inh)
COc1ccc(S(=O)(=O)NN=C2CCCCC2)cc1	none
Cc1nnc(NC(=O)c2ccc(S(=O)(=O)N(C)Cc3ccccc3)cc2)o1	CYP2C9 inhib 77.9
Cn1cc(Cl)c(-c2nc3ccccc3[nH]2)n1	CYP2C19 inh 62
Cc1ccc(S(=O)(=O)N2CCC(C(=O)Nc3ccc4c(c3)OCO4)CC2)cc1	none
CCOC(=O)c1sc(NC(=O)c2cc(-c3ccccc3C)nc3ccccc23)c(C#N)c1C	Cav32 inh -6.8, CYP2C9 inhib 55
COc1ccc(OC)c(NC(=O)C2CC(=O)n3ncnc3N2)c1 (centres undefined)	none
CC(=O)N(Cc1cc2c(C)cc(C)cc2[nH]c1=O)C1CCCCC1	CYP2C9 inhib 63
O=C(CN(C1CCCCC1)S(=O)(=O)c1ccc(Cl)cc1)NCCCO	CYP2C19 inh 60
COC(=O)c1sccc1OC(C)C(C)=O (centres undefined)	none
CCN(C(=O)COC(=O)c1ccc(OCc2c(C)noc2C)cc1)c1ccccc1	none
Cc1cc(C)n(C(=O)c2ccncc2)n1	none
CCC(Sc1nc2ccccc2c(=O)n1CC1CCCO1)C(=O)NCc1cccnc1 (centres undefined)	CYP2C9 inhib 76
CC1=C(C(=O)OCC2CCCO2)C(c2ccc(C)o2)C2=C(CC(c3ccc(N(C)C)cc3)CC2=O)N1 (centres undefined)	CYP2C9 inhib 54, CYP2C19 inh 56 (no result: Cav32 inh)
COc1ccc(OCc2cccc(C(=O)O)c2)cc1	CYP2C9 inhib 97.1, CYP2C19 inh 98.5
COc1ccccc1N1CCN(CC(O)c2ccc3cc[nH]c3c2)CC1 (centres undefined)	Cav32 inh -5.56
COc1cccc(C2c3c(oc4ccccc4c3=O)C(=O)N2c2ccccn2)c1 (centres undefined)	none
COc1cc(OC)cc(C(=O)Nc2ccc(-n3cnnn3)c(C)c2)c1	CYP2C9 inhib 92, CYP2C19 inh 83
CCOC(=O)c1c(COC(=O)c2ccco2)nc2ccccc2[n+]1[O-]	none
CC(=O)N1CCc2cc(S(=O)(=O)N3c4ccccc4CC3C)ccc21 (centres undefined)	none
O=C(NCCN1CCCC1)C1(S(=O)(=O)c2ccc(Cl)cc2)CC1	none
COc1ccc(NC(=O)N(CCN2CCCC2)Cc2cc3cc(OC)c(OC)cc3[nH]c2=O)cc1	CYP2C9 inhib 75.0 (no result: Cav32 inh)
O=[N+]([O-])c1ccc(O)c(NC(=S)Nc2ccccc2)c1	CYP2C9 inhib 91.4, CYP2C19 inh 55.9
COc1ccc(C(=O)NNC(=S)NC(=O)c2ccco2)cc1	Cav32 inh -5.5
COc1ccc(Cc2noc(-c3ccc(C)cc3)n2)cc1	none
CC(c1ccccc1)N1CCn2c(nc3cc(NC(=O)c4cccs4)ccc32)C1 (centres undefined)	CYP2C9 inhib 84
COc1ccc(OC)c(S(=O)(=O)N2CCC(C(=O)NCCc3ccccc3)CC2)c1	CYP2C9 activ 3.2
O=C(C1CCCN(S(=O)(=O)c2cnc[nH]2)C1)N1CCN(c2ccc(Cl)cc2)CC1 (centres undefined)	CYP2C9 inhib 65.2
Cn1c(SCCOc2ccc(Cl)cc2)nnc1-c1ccncc1	CYP2C19 inh 78.5 (no result: Cav32 inh)

Screening results: PubChem BioAssay, several laboratories
